# Source: PubChem
# Sampled rows, rich in hits. Any-hit rate of the full collection: about 9.3%.
# SMN2 splice enh = qHTS Assay for Enhancers of SMN2 Splice Variant Expression; HEK293 SMN2-luciferase splicing reporter, luminescence, 30-36 h; Potency, µM (top dose mostly 46.1 µM), usual class: activators; 2.8% of 210,000 active; AID 1458, 2008; also: nearly all actives have a fitted effect of over 55% in size
#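 qHTS luciferase splicing reporter: luminescence rises when SMN2 exon 7 is included in transfected HEK293 cells. Compound exposure lasted 30-36 h at 37C, with 4.5 mM final sodium butyrate as control, followed by a ONE-Glo read.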
# ELG1 repair inh = qHTS screen for small molecules that inhibit ELG1-dependent DNA repair in human embryonic kidney (HEK293T) cells expressing luciferase-tagged ELG1 | Potency, µM (top dose mostly 46.1 µM), actives largely listed as inhibitors | HEK293T ELG1-luciferase reporter, luminescence, 16 h; DNA damage induced by 5-fluorouridine | 2.3% of 330,000 active; also: nearly all actives have a fitted effect of over 55% in size
#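 Luminescence from the luciferase reporter, measured 30 min after ONE-Glo reagent at room temperature, was the read-out. Beforehand, 2,000 cells per well were exposed for 16 hr at 37 °C to 5-fluorouridine together with compound or vehicle.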
# ELG1 genotox = qHTS screen for small molecules that induce genotoxicity in human embryonic kidney (HEK293T) cells expressing luciferase-tagged ELG1; HEK293T ELG1-luciferase reporter, luminescence, 16 h; Potency, µM (series often up to 46 µM), usual class: activators; 1.3% of 330,000 active; AID 504466, 2011; also: nearly all actives have a fitted effect of over 60% in size
#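 HEK293T cells expressing luciferase-tagged ELG1 were treated with compound or DMSO for 16 hr at 37°C. Luciferase activity was then read after 30 min with ONE-Glo at room temperature; rising signal flags genetic stress.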
# Rab9 prom act = qHTS Assay for Rab9 Promoter Activators; Huh7 Rab9 promoter-luciferase reporter, luminescence, 24 h; Potency, µM (highest dose often 9.22 µM), usual class: activators; 2.8% of 320,000 active; AID 485297, 2010; also: nearly all actives have a fitted effect of over 60% in size
#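 Measured in stably transfected Huh7 cells bearing a Rab9 promoter–luciferase construct: 24 h compound treatment at 37 °C, followed by luminescence detection.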
# FLuc modulator = qHTS profiling assay for firefly luciferase inhibitor/activator using purifed enzyme and Km concentrations of substrates (counterscreen for miR-21 project); purified FLuc, Km substrates, luminescence inhibition; Potency, µM (doses to about 57.5 µM), usual class: inhibitors; 6.9% of 360,000 active; also: nearly all actives have a fitted effect of over 55% in size
# Target sequence (P08659 whole entry, looked up): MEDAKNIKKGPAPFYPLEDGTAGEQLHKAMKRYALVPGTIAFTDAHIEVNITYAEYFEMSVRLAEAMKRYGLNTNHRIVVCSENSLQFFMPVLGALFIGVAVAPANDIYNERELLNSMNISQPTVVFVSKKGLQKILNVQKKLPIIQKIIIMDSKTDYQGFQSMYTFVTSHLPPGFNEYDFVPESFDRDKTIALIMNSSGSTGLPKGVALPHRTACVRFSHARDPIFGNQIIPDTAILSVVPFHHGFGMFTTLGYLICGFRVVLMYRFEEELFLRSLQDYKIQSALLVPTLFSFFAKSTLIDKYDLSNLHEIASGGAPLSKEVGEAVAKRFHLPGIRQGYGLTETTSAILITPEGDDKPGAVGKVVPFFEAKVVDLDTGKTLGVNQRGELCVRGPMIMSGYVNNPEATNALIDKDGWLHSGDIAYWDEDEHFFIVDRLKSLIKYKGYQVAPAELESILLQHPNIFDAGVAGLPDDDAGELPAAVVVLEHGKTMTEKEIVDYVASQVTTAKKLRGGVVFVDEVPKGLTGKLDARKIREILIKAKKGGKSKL
#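 Biochemical qHTS of compounds, final roughly 60 µM downward over six points, against 10 nM purified firefly luciferase using Km concentrations of substrates (10 uM D-luciferin, 10 uM ATP) in Tris acetate pH 7.5 buffer; luminescence output.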
# NPC1 prom act = qHTS Assay for NPC1 Promoter Activators. Potency, µM (highest dose often 9.22 µM), usual class: activators. AID 485313, 2010. Huh7 NPC1 promoter luciferase reporter, 24 h. 2.4% of 320,000 active; also: nearly all actives have a fitted effect of over 60% in size
#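 Compounds in DMSO were transferred onto Huh7 NPC1-luciferase reporter cells pre-incubated 2 h; after 24 h at 37 °C, Amplite reagent was dispensed and luminescence recorded 10 min later.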
# A number is an active result; n = inactive; u = inconclusive; x = no result shown; [ ] = dose if it differs, or a comment. Calls follow the shape of the dose curve; as a rule, active = well fitted curve in the direction sought with a large enough effect; inconclusive = small, poorly fitted or top-dose-only effect, or another doubt; inactive = no such curve, though single readings can be large; an effect the other way counts as inactive or inconclusive.
SMILES,SMN2 splice enh,ELG1 repair inh,ELG1 genotox,Rab9 prom act,FLuc modulator,NPC1 prom act
O=C(NCC1COc2ccccc2O1)c1cc(S(=O)(=O)N2CCOCC2)c(Cl)cc1Cl (stereo unspecified),x,18.3µM,n,n,n,n
Cc1cccc(NS(=O)(=O)c2ccc3c(c2)OCCO3)c1,14.1µM,u,n,n,n,n
Cc1cc(C)c(NC(=O)CSc2nccn2Cc2ccco2)c(C)c1,x,x,x,x,17µM,x
COc1cc(C2c3c(-c4c(C)cc(C)cc4O)n[nH]c3C(=O)N2Cc2ccco2)cc(OC)c1OC (stereo unspecified),n,x,x,x,n,x
CN(Cc1ccccc1)S(=O)(=O)c1ccc(Cl)c(C(=O)NCCCN2CCOCC2)c1,x,n,n,n,n,n
CCOCc1nnc(NC(=O)c2cccc(OC)c2)s1,u,u,n,n,u,n
COc1ccc(Cc2nnc(-c3ccc(F)cc3)o2)cc1OC,n,n,u,n,n,n
Cc1ccc([N+](=O)[O-])cc1N=C(c1cccc(Br)c1)N1CCOCC1,n,n,n,n,n,n
CCOc1ccc2oc(C(=O)NC(C)(C)CC)c(C)c2c1,u,u,u,2.5µM,17µM,u
O=[N+]([O-])c1cccc(/C=C/c2ccccn2)c1,x,u,n,u,13µM,u
Cc1nn(C)cc1/C=C1\SC(=S)NC1=O,n,u,n,n,u,n
CCc1ccc(CN(Cc2cn[nH]c2-c2ccc(OC)cc2)C(=O)Nc2ccc(C)c(F)c2)cc1,x,x,x,x,n,x
COc1cccc(C(=O)/C=C/c2ccc(N3CCCCC3)c([N+](=O)[O-])c2)c1,n,n,n,n,8.5µM,n
Cc1ccc(C2CCN(C(=O)Nc3ccc(Cl)c(Cl)c3)C2)cc1 (stereo unspecified),x,x,x,x,4.8µM,x
O=c1cc(-c2ccccc2)n2c(SCc3cccc([N+](=O)[O-])c3)nnc2[nH]1,x,x,x,x,n,x
Cc1ccc(CCCC(=O)O)cc1C,n[9.22 µM],x,x,x,x,x
Nc1nnnn1/N=C/c1ccc(Br)cc1,x,n,u,n,n,n
O=C(/C=C/c1cccnc1)c1cc(F)ccc1O,x,u,n,n,n,n
Cc1cc(NC(=O)Nc2csc3c2CCCC3)ccc1Br,n,x,x,x,u,x
Cc1ccc(Cn2ccn(Cc3ccccc3F)c(=O)c2=O)cc1,x,x,x,x,n,x
CSc1ccccc1C(=O)Nc1nc2ccccc2[nH]1,14µM,u,u,4.5µM,u,3.2µM
Cc1ccc(NC(=O)Nc2cccs2)nc1,u,u,u,2.2µM,21µM,4µM
Cc1cc(N2CCOCC2)n2ncc(-c3ccc(Cl)cc3)c2n1,x,u,u,0.63µM,0.6µM,2.2µM
COc1ccc(C(=O)c2c(N)sc3c2CCN(C(=O)OC(C)(C)C)C3)cc1,x,23µM,n,n,n,n
O=C(Nc1cccc(C(=O)O)c1)Nc1ccc2c(c1)OCO2,x,2.6µM,n,u,0.11µM,u
SMILES,SMN2 splice enh,ELG1 repair inh,ELG1 genotox,Rab9 prom act,FLuc modulator,NPC1 prom act
CCOC(=O)c1c(C)[nH]c(C2=NNC(=Nc3ccc(OCC)cc3)SC2)c1C,n,u,n,n,u,n
CCOC(=O)CNC(=O)CSc1nnc(SCC(=O)NCC(=O)OCC)s1,n,n,n,n,n,n
COc1ccc(OC)c(NC(=O)CN2C(=O)COc3ccc(C)cc32)c1,x,n,n,n,n,n
CCOC(=O)C1=NOC2COC3(CCN(c4ncccn4)CC3)OCC12 (stereo unspecified),n,n,n,n,n,n
COC(=O)c1ccc(COc2ncnc3ccccc23)o1,x,n,n,n,n,n
O=C(Nc1cccc(NC(=O)c2ccccc2Cl)c1)c1cccc(Br)c1,n,x,x,x,n,x
CCn1c(=O)c(CCC(=O)N2CCN(c3ccccn3)CC2)c(C)c2c(C)nn(-c3ccccc3)c21,x,16.4µM,n,n,n,n
COc1ccc(NC(=O)CCC(=O)OCc2ccc([N+](=O)[O-])cc2)cc1,n,n,n,n,n,n
CCNc1nc(NCC)nc(N(CC)C(N)=S)n1,x,u,u,n,n,n
CCCCCOC(=O)Nc1nnc(CCCCC)s1,n,n,n,n,n,n
CCOc1cccc2sc(NC(=O)c3ccc(Br)s3)nc12,n,n,n,n,2.7µM,n
CCOC(=O)c1sc(-c2ccccc2)cc1N,u,u,13µM,u,13µM,u
CCn1c(C)nc2cc(C(=O)NNC(=S)Nc3ccc(Cl)cc3Cl)ccc21,n,n,n,n,u,n
O=C(/C=C/c1ccccc1)NCCOc1ccccc1,u,u,u,u,24µM,n
CSc1ccccc1C(=O)N1CCN(c2cccc(Cl)c2)CC1,n,21µM,n,n,n,n
Cc1ccsc1C(=O)OCc1cc(=O)n2ccsc2n1,x,u,u,1.41µM,10.7µM,2.51µM
CCOC(=O)c1cc(-c2ccccc2)nc2nc(N3CCCCC3)sc12,n,u,n,n,n,n
Clc1ccccc1-c1nc(N/N=C/c2cccnc2)c2ccccc2n1,n,u,n,n,n,n
Cc1ccccc1N(Cc1cc(=O)[nH]c2ccccc12)C(=O)CCl,x,10µM,n,n,n,n
COc1ccc(NC(=S)Nc2ccc(S(=O)(=O)N3CCOCC3)cc2)c(OC)c1,n,23.1µM,n,n,n,n
O=C(CNc1cc(S(=O)(=O)N2CCOCC2)ccc1NCC1CCCO1)Nc1ccc(C(F)(F)F)cc1 (stereo unspecified),x,u,n,n,n,n
COc1cc(OC)c(NC(=O)c2cc(C(C)=O)n3ccccc23)cc1Cl,x,x,x,x,n,x
CCS(=O)(=O)N1N=C(c2cccs2)CC1c1cc2cc(C)ccc2nc1Cl (stereo unspecified),x,n,n,n,17µM,n
Cc1ccc(S(=O)(=O)Nc2ccc(O)c3ncccc23)cc1,n,3.3µM,n,n,n,n
Cc1ccc(NC(=O)N2CCc3ccccc32)cc1C,1.41µM,u,0.651µM,0.316µM,0.675µM,0.501µM
COc1ccc(C(=O)N2c3ccccc3C(=O)OC2c2ccc3c(c2)OCO3)cc1 (stereo unspecified),13µM,u,n,u,19µM,u
CCOC(=O)/C=C/c1ccc2oc3ccccc3c(=O)c2c1,x,u,u,3.98µM,2.39µM,3.55µM
CC(=O)Nc1ccnn1C1CCN(C(=O)c2cccc(C)c2C)CC1,x,n,n,n,n,n
Cc1ccc(S(=O)(=O)CCC(=O)OCc2nnc(-c3ccccc3Br)o2)cc1,x,n,n,n,n,n
